In this assay the test system is HL-1. The assay is described as follows: relative cell viability (CellTiter-Glo) vs DMSO control (% of DMSO control); higher = more viable cells. The gist of the method:
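Cell viability, normalised to vehicle-treated control cells, was read by CellTiter-Glo luminescence. For this, HL-1 mouse atrial cardiomyocytes were plated at 1000 cells per well in 384-well plates alongside compounds at 40, 200, 1000 or 5000 nM in 0.01% DMSO. After a day, plates either spent 48 h in a hypoxic workstation at 1% O2 and then 24 h reoxygenating in a normal incubator, or remained in normoxia for the same period.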
(In general: In ATP-based viability assays light output follows the ATP content of the culture.)

The mark [1] stands for this setting: oxygen condition: hypoxia 48 h (1% O2) + reoxygenation 24 h, 40 nM.
The mark [2] stands for this setting: oxygen condition: hypoxia 48 h (1% O2) + reoxygenation 24 h, 200 nM.
[3] abbreviates: oxygen condition: hypoxia 48 h (1% O2) + reoxygenation 24 h, 1000 nM.
The mark [4] stands for this setting: oxygen condition: hypoxia 48 h (1% O2) + reoxygenation 24 h, 5000 nM.
Where [5] appears, read: oxygen condition: normoxia 72 h, 40 nM.
Setting [6] is: oxygen condition: normoxia 72 h, 200 nM.
Where [7] appears, read: oxygen condition: normoxia 72 h, 1000 nM.
The mark [8] stands for this setting: oxygen condition: normoxia 72 h, 5000 nM.

The structures appear in SMILES notation. Where a name gives a salt, the structure may show the parent alone.

On to `Cc1ncc([N+](=O)[O-])n1CC(O)CCl` (centres undefined) [Ornidazole], for which the relative cell viability is, setting by setting: under setting [1], 106; under setting [2], 109; under setting [3], 123; under setting [4], 115; under setting [5], 108; under setting [6], 108. In addition, the relative cell viability is, setting by setting: under setting [7], 103; under setting [8], 117.

Take `c1cnc2cc3c(cc2n1)[C@@H]1CNC[C@H]3C1` [Varenicline tartrate]: the relative cell viability reads like this: under setting [1], 106; under setting [2], 105; under setting [3], 110; under setting [4], 106; under setting [5], 106; under setting [6], 102. Further, the relative cell viability is 112 under setting [7] and 97.8 under setting [8].

`CCCCOc1cc(C(=O)OCCN(CC)CC)ccc1N` [Oxybuprocaine HCl]: the relative cell viability is, setting by setting: under setting [1], 106; under setting [2], 106; under setting [3], 108; under setting [4], 108; under setting [5], 103; under setting [6], 102. Also, the relative cell viability reads like this: under setting [7], 113; under setting [8], 112.

On to `C[C@H]1O[C@H](O[C@H]2[C@H](O)[C@@H](O)[C@@H](O[C@H]3[C@H](O)[C@@H](O)C(O)O[C@@H]3CO)O[C@@H]2CO)[C@H](O)[C@@H](O)[C@@H]1N[C@H]1C=C(CO)[C@@H](O)[C@H](O)[C@H]1O` (some centres undefined) [Acarbose], for which the relative cell viability reads like this: under setting [1], 106; under setting [2], 108; under setting [3], 108; under setting [4], 107; under setting [5], 106; under setting [6], 107. Besides, the relative cell viability runs as follows: under setting [7], 111; under setting [8], 107.

On to `Cc1cccc(Nc2ccccc2C(=O)O)c1C` [Mefenamic acid], for which the relative cell viability was found to be 96.6 under setting [1]; 93.4 under setting [2]; 102 under setting [3]; 113 under setting [4]; 100 under setting [5]; 105 under setting [6]. In addition, the relative cell viability worked out at 111 under setting [7] and 110 under setting [8].

`Cc1cccc(CN2CCN(C(c3ccccc3)c3ccc(Cl)cc3)CC2)c1` (centres undefined) [Meclizine 2HCl]: the relative cell viability is, setting by setting: under setting [1], 101; under setting [2], 108; under setting [3], 98.5; under setting [4], 107; under setting [5], 101; under setting [6], 109. The same compound showed a relative cell viability under setting [7] of 111 and a relative cell viability under setting [8] of 103.

`CCOC(=O)c1ccc(OC(=O)CCCCCNC(=N)N)cc1` [Gabexate mesylate]: the relative cell viability came out at 107 under setting [1]; 105 under setting [2]; 112 under setting [3]; 108 under setting [4]; 101 under setting [5]; 98.9 under setting [6]. This compound displayed a relative cell viability under setting [7] of 109 and a relative cell viability under setting [8] of 110.

Consider `Cc1c(N(C)C)c(=O)n(-c2ccccc2)n1C` [Amidopyrine], for which the relative cell viability was determined as 107 under setting [1]; 111 under setting [2]; 109 under setting [3]; 114 under setting [4]; 107 under setting [5]; 105 under setting [6]. In addition, the relative cell viability reads like this: under setting [7], 110; under setting [8], 118.

For `CNCCCC12CCC(c3ccccc31)c1ccccc12` [Maprotiline hydrochloride], the relative cell viability runs as follows: under setting [1], 98.7; under setting [2], 103; under setting [3], 93.4; under setting [4], 83.3; under setting [5], 98.7; under setting [6], 102. The relative cell viability runs as follows: under setting [7], 102; under setting [8], 87.7.

As to `C[C@@H]1CCN(C(=O)CC#N)C[C@@H]1N(C)c1ncnc2[nH]ccc12` [Tofacitinib citrate], the relative cell viability came out at 97 under setting [1]; 104 under setting [2]; 100 under setting [3]; 107 under setting [4]; 106 under setting [5]; 102 under setting [6]. Moreover, the relative cell viability runs as follows: under setting [7], 98.7; under setting [8], 103.

Turning to `Cc1ccc(Nc2nccc(N(C)c3ccc4c(C)n(C)nc4c3)n2)cc1S(N)(=O)=O` [Pazopanib], the relative cell viability under setting [1] came to 104; the relative cell viability under setting [2] came to 108; the relative cell viability under setting [3] is 102; the relative cell viability under setting [4] came out at 116; the relative cell viability under setting [5] stood at 92.7; the relative cell viability under setting [6] turned out to be 102. Moreover, the relative cell viability reads like this: under setting [7], 110; under setting [8], 110.

Turning to `CN1CC2c3ccccc3Oc3ccc(Cl)cc3C2C1` (centres undefined) [Asenapine], the relative cell viability is, setting by setting: under setting [1], 105; under setting [2], 104; under setting [3], 108; under setting [4], 106; under setting [5], 111; under setting [6], 101. For the same compound, the relative cell viability turned out to be 103 under setting [7] and 111 under setting [8].

For the compound `Nc1ncnc2c1ncn2[C@@H]1O[C@H](CO)[C@@H](O)[C@H]1O` [Adenosine], the relative cell viability under setting [1] amounted to 104; the relative cell viability under setting [2] came out at 107; the relative cell viability under setting [3] is 113; the relative cell viability under setting [4] came to 108; the relative cell viability under setting [5] came out at 104; the relative cell viability under setting [6] worked out at 108. This compound registered a relative cell viability under setting [7] of 111 and a relative cell viability under setting [8] of 110.

For `COc1ccc(CNc2nc(N3CCC[C@H]3CO)ncc2C(=O)NCc2ncccn2)cc1Cl` [Avanafil], the relative cell viability under setting [1] is 91.6; the relative cell viability under setting [2] was found to be 99.7; the relative cell viability under setting [3] stood at 97.5; the relative cell viability under setting [4] turned out to be 103; the relative cell viability under setting [5] came out at 101; the relative cell viability under setting [6] was determined as 102. Besides, the relative cell viability was found to be 97.1 under setting [7] and 107 under setting [8].

As to `O=C(CCCCCCC(=O)Nc1ccccc1)NO` [Vorinostat], the relative cell viability runs as follows: under setting [1], 101; under setting [2], 105; under setting [3], 85; under setting [4], 27.2; under setting [5], 103; under setting [6], 101. Besides, the relative cell viability runs as follows: under setting [7], 90.1; under setting [8], 14.6.

With `CCOc1cc(N)c(Cl)cc1C(=O)NCC1CN(Cc2ccc(F)cc2)CCO1` (centres undefined) [Mosapride citrate], the relative cell viability under setting [1] was determined as 105; the relative cell viability under setting [2] was found to be 106; the relative cell viability under setting [3] turned out to be 104; the relative cell viability under setting [4] worked out at 104; the relative cell viability under setting [5] came to 104; the relative cell viability under setting [6] worked out at 109. Moreover, the relative cell viability under setting [7] turned out to be 103 and the relative cell viability under setting [8] was 109.

For the compound `COCCCC/C(=N\OCCN)c1ccc(C(F)(F)F)cc1` [Fluvoxamine maleate], the relative cell viability reads like this: under setting [1], 101; under setting [2], 109; under setting [3], 94.9; under setting [4], 94.7; under setting [5], 109; under setting [6], 98.3. Further, the relative cell viability was 106 under setting [7] and 95.2 under setting [8].

For the compound `Cc1cn([C@H]2C[C@H](N=[N+]=[N-])[C@@H](CO)O2)c(=O)[nH]c1=O` [Zidovudine], the relative cell viability runs as follows: under setting [1], 106; under setting [2], 109; under setting [3], 119; under setting [4], 112; under setting [5], 110; under setting [6], 110. The relative cell viability runs as follows: under setting [7], 112; under setting [8], 109.

Source of the values: the supplement of paper PMC8371130.
